According to PubChem BioAssay AID1782 (National Center for Advancing Translational Sciences (NCATS), 2009):
Records with an inconclusive call do not appear. The source made the active and inactive calls. The call rests on the fitted dose curve; in most records, active means well fitted curve in the direction sought with a large enough effect; inconclusive means small, poorly fitted or top-dose-only effect, or another doubt; inactive means no such curve, though single readings can be large or run the other way.

The molecules below were run against Pyruvate kinase PKLR (Homo sapiens) (UniProt P30613) (assay: Confirmation Concentration-Response Assay for Activators of Human Reticulocyte Pyruvate Kinase). Conditions: purified hPK-R, Kinase-Glo ATP luminescence, 1 h; series mostly up to 57.5 µM.
Pyruvate kinase PKLR (Homo sapiens), sequence (P30613 whole entry, looked up): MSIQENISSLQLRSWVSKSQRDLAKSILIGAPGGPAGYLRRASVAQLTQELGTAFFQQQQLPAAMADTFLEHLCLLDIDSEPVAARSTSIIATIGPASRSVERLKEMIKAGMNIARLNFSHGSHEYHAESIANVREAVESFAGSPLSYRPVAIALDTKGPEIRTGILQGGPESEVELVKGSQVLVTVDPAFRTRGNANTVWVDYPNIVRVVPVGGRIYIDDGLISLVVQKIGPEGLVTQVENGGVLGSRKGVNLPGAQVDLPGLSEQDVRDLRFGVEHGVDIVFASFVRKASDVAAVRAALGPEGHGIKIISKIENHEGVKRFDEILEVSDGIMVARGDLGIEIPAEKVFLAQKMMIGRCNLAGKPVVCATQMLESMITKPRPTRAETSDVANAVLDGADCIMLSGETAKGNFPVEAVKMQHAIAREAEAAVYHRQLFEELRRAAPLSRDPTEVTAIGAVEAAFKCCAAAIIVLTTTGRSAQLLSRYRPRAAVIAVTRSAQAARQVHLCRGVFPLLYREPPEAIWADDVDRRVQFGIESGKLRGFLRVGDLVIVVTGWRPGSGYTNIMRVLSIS
Source text: Confirmatory assay NIH Chemical Genomics Center [NCGC] Wael M. Rabeh, Lyudmila Nedyalkova and Hee-Wan Park [Structural Genomics Consortium, 100 College St. Toronto, Ontario, Canada] NCGC Assay Overview: Human pyruvate kinase reticulocyte (hPK-R) enzyme was supplied as a highly purified (>95% pure) preparation from Structural Genomics Consortium in Toronto (Ontario, Canada) and assayed for its ability to generate ATP from ADP using phosphoenolpyruvate (PEP) as a substrate. ATP generation was detected in a coupled reaction by luciferase-mediated luminescence, an ATP-dependent process. Pyruvate kinase substrates, PEP and ADP, were present in the assay at Km and approximately 10-fold below Km respectively. The enzyme was assayed at an intermediate level of activity to screen for both inhibitors and activators.
NCGC Assay Protocol Summary for R-isoform Three uL of substrate mix (at r.t.) in assay buffer (50 mM Imidazole pH7.2, 50 mM KCl, 7 mM MgCl2, 0.01% Tween 20, 0.05% BSA) was dispensed into white solid bottom 1,536 well microtiter plates so that the final concentrations of substrates in the assay were 0.1 mM ADP and 0.5 mM PEP. 23 nL of compound were delivered by a pin tool and 1 uL of enzyme mix (final concentration of 0.1 nM) in assay buffer (4 degree Celsius) was added. Plates were incubated at room temperature for 1 hour. Two uL of detection mix (Kinase-Glo, Promega; at 4 degree Celsius protected from light) was added and luminescence read by a ViewLux (Perkin Elmer) at 1 second exposure/plate. Data were normalized to the uninhibited (row 31). Additionally, a no enzyme and 5-fold enzyme control was dispensed in row 32, split equally between the two conditions.

Potency, inactive:
Cc1cc2c(s1)c1cnn(Cc3cccc(F)c3F)c(=O)c1n2C
CCn1c2cc(C)sc2c2cnn(Cc3ccccc3F)c(=O)c21
CC(=O)Nc1cc2c(s1)c1cnn(Cc3ccccc3F)c(=O)c1n2C
Cn1c2cc([N+](=O)[O-])sc2c2cnn(Cc3ccccc3F)c(=O)c21
COc1ccc(Cn2ncc3c4sc(C)cc4n(C)c3c2=O)cc1
Cc1cc2c(s1)c1cnn(Cc3ccc(F)c(F)c3F)c(=O)c1n2C
O=C(c1ccc2c(c1)OCCO2)N1CCN(S(=O)(=O)c2c(F)cccc2F)CC1
Cc1cc2c(s1)c1cnn(Cc3cc(C(F)(F)F)cc(Cl)c3F)c(=O)c1n2C
Cc1cc2c(s1)c1cnn(Cc3ccccc3)c(=O)c1n2C
Cc1cc2c(s1)c1cnn(Cc3ccccc3F)c(=O)c1n2C
CC(C)c1cc2c(s1)c1cnn(Cc3ccccc3F)c(=O)c1n2C
Cc1cc2c(s1)c1cnn(Cc3cccc(F)c3)c(=O)c1n2C
O=S(=O)(c1ccc2c(c1)OCCO2)N1CCN(S(=O)(=O)c2ccc3c(c2)OCCO3)CC1
Cc1cc2c(s1)c1cnn(Cc3cccc(Cn4ncc5c6sc(C)cc6n(C)c5c4=O)c3F)c(=O)c1n2C
N#Cc1ccc(S(=O)(=O)N2CCN(S(=O)(=O)c3ccc4c(c3)OCCO4)CC2)cc1
Cc1cc2c(s1)c1c(C)nn(Cc3ccccc3F)c(=O)c1n2C
COc1ccc(S(=O)(=O)N2CCN(S(=O)(=O)c3ccc(OC)cc3)CC2)cc1
Cc1cc2c(s1)c1cnn(Cc3ccc(S(C)(=O)=O)cc3)c(=O)c1n2C
O=S(=O)(c1cccc(C(F)(F)F)c1)N1CCN(S(=O)(=O)c2ccc3c(c2)OCCO3)CC1
Cn1c2cc(C#N)sc2c2cnn(Cc3ccccc3F)c(=O)c21
Cn1c2ccsc2c2ncn(Cc3ccccc3F)c(=O)c21
Cc1cc2c(s1)c1cnn(Cc3ccc(C(F)(F)F)cc3)c(=O)c1n2C
O=S(=O)(c1c(F)cccc1F)N1CCN(S(=O)(=O)c2c(F)cccc2F)CC1
